Source: PubChem BioAssay (NCATS)
Several values for one entry are separate records, joined by “and”; a condition that tells them apart may be missing. Equal entries are not always repeated. Records with an inconclusive call do not appear. Where a call stands in place of a potency, no number is given. Activity calls are given as the source filed them. Calls come from the whole dose curve; as a rule, active = well fitted curve in the direction sought with a large enough effect; inconclusive = small, poorly fitted or top-dose-only effect, or another doubt; inactive = no such curve, though single readings can be large; an effect the other way counts as inactive or inconclusive.

Tests used:
[1] = biological target: Ubiquitin carboxyl-terminal hydrolase 1 (Homo sapiens) (UniProt O94782); test: Inhibitors of USP1/UAF1: Pilot qHTS (AID 504865); note: nearly all actives have a fitted effect of over 35% in size; note: potency is the fitted concentration of half-maximal effect
In short: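 Deubiquitinase activity followed as kinetic rhodamine fluorescence release from 150 nM Ub-Rho. 1 nM USP1/UAF1 with compound, after 15 min room-temperature preincubation, in HEPES pH 7.8 buffer containing TCEP, EDTA, BSA and Tween-20.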

[2] = qHTS for Inhibitors of ATXN expression: Validation of Cytotoxic Assay (AID 588349);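 note: cells exposed to compound for 72 hr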; note: potency is the fitted concentration of half-maximal effect
In short: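 HEK293, compound dose series, 72 hr / 37 degrees C; viability via CellTiter Glo (intracellular ATP).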

[3] = qHTS for Inhibitors of ATXN expression: Validation (AID 588378); note: nearly all actives have a fitted effect of over 75% in size; note: potency is the fitted concentration of half-maximal effect
In short: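 Luciferase luminescence (Bright-Glo) from an ATXN2-FFLuc HEK293 line after 24 h compound exposure at 37 °C, preceded by a CellTiter-Fluor fluorescence viability read. Serial dilutions of a reference ATXN2 inhibitor and a luciferase inhibitor served as controls.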

[4] = biological target: DNA dC->dU-editing enzyme APOBEC-3G (Homo sapiens) (UniProt Q9HC16); test: qHTS for inhibitors of Vif-A3G interactions: Validation (AID 588379)
In short: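 HeLa cells stably expressing Vif and A3G-eYFP, 700 cells/well, incubated overnight at 37 deg C, then exposed to compound overnight at 37 deg C. Inhibition of Vif-mediated degradation read as increased yellow fluorescence (Ex 488/Em 500-530) by laser-scanning cytometry.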

Chain of Ubiquitin carboxyl-terminal hydrolase 1 (Homo sapiens) (O94782 whole entry, looked up): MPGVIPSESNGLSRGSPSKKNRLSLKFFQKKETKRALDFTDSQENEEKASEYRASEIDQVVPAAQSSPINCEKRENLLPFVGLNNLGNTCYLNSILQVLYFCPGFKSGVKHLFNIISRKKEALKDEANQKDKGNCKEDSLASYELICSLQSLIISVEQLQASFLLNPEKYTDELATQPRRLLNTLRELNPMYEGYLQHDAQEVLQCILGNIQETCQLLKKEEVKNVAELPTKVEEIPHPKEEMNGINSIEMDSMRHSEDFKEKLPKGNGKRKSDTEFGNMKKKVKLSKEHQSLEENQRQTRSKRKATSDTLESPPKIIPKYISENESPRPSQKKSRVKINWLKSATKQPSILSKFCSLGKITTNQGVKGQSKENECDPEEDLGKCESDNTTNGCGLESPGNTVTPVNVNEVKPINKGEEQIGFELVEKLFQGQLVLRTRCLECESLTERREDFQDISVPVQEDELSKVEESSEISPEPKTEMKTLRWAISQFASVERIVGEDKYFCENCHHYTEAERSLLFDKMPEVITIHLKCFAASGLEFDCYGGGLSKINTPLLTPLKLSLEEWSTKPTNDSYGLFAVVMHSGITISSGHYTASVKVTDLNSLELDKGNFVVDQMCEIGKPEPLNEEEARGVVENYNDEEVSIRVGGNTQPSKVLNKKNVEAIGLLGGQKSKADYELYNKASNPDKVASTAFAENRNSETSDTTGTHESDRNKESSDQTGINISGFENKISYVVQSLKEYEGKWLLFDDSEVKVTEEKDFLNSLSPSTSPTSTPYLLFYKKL
Chain of DNA dC->dU-editing enzyme APOBEC-3G (Homo sapiens) (Q9HC16 whole entry, looked up): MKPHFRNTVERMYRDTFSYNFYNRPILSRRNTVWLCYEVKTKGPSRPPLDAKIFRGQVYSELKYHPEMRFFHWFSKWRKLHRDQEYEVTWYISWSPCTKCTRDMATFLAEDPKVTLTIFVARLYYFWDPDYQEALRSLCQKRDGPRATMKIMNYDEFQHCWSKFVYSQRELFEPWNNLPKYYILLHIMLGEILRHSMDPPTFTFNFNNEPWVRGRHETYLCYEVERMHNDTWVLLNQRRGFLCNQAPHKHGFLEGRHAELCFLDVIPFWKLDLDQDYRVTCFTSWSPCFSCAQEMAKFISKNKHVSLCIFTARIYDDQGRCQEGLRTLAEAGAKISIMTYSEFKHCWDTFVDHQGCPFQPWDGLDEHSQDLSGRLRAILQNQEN

Structure (SMILES) | Potency [1] | Potency [2] | Potency [3] | outcome [4]
COc1ccc(OC)c(C(O)C(C)N)c1 (configuration not stated) | inactive | inactive | – | –
Cc1cc([C@@H]2CCCN2C)on1 | inactive | inactive | – | –
C[C@H](Cc1ccc2c(c1)OC(C(=O)O)(C(=O)O)O2)NC[C@H](O)c1cccc(Cl)c1 | inactive | inactive | inactive | –
Cc1o[nH]c(=O)c1CC(N)C(=O)O (configuration not stated) | inactive | inactive | – | –
OC1CCCCC1N1CCC(c2ccccc2)CC1 (configuration not stated) | inactive | inactive | inactive | –
C[N+](C)(C)CC#CCOC(=O)Nc1cccc(Cl)c1 | inactive | inactive | inactive | –
COc1ccc2[nH]c3c(c2c1)CCNC3 | inactive | inactive | – | –
CN1CCc2cc(O)cc3c2[C@H]1Cc1ccc(O)c(O)c1-3 | inactive | inactive | inactive | –
Clc1ccc(N2CC3CCC(C2)N3)nn1 | inactive | inactive | – | –
N=C(N)c1ccc(CS(=O)(=O)F)cc1 | inactive | inactive | – | –
CCCN(CCC)[C@H]1CCc2c(F)ccc(O)c2C1 | inactive | inactive | – | –
CN(C(=O)Cc1ccc(Cl)c(Cl)c1)C(CN1CCCC1)c1cccc(OCC(=O)O)c1 (configuration not stated) | inactive | inactive | inactive | –
Nc1ccc(CCN2CCN(c3cccc(C(F)(F)F)c3)CC2)cc1 | inactive | inactive | – | –
N[C@@H](CCl)C(=O)O | inactive | inactive | – | –
COc1ccc2[nH]cc(CCN)c2c1 | inactive | inactive | – | –
C[C@]12Cc3cn4c(nc3C=C1CCC1C2CC[C@@]2(C)[C@H]1CC[C@@]2(O)C#N)nc1ccccc14 (some centres not stated) | inactive | inactive | inactive | –
CC(C)(C)c1o[nH]c(=O)c1CC(N)C(=O)O (configuration not stated) | inactive | inactive | – | –
CCOC(=O)c1ncn2c1[C@@H]1CCCN1C(=O)c1cc(OC)ccc1-2 | inactive | inactive | inactive | –
C=CCN1CC[C@]23c4c5ccc(O)c4O[C@H]2/C(=N/NC(=O)c2ccccc2)CC[C@@]3(O)[C@H]1C5 | inactive | inactive | – | –
NC(CCCCCP(=O)(O)O)C(=O)O (configuration not stated) | inactive | inactive | – | –
CC(C)(O)[C@@H]1C2OC(=O)[C@@H]1[C@]1(O)C[C@H]3O[C@]34C(=O)O[C@H]2[C@]14C (tested in a mixture with another compound) | inactive | inactive | inactive | –

Structure (SMILES) | Potency [1] | Potency [2] | Potency [3] | outcome [4]
NC(Cc1ccc(N(CCCl)CCCl)cc1)C(=O)O (configuration not stated) | inactive | inactive | – | –
COc1ccc2c(c1)C13CCCCC1C(C2)N(C)CC3 (configuration not stated) | inactive | inactive | – | –
NCCCP(=O)(O)O | inactive | inactive | inactive | –
CCCN1CC[C@@H]2c3cc(O)ccc3CC[C@@H]21 | inactive | inactive | – | –
c1ccc2c(N3CCNCC3)cccc2c1 | inactive | inactive | – | –
CCCN1CCc2cccc3c2[C@H]1Cc1ccc(O)c(O)c1-3 | inactive | 35.5 µM (active) | – | –
CCNC(=O)[C@H]1O[C@@H](n2cnc3c(N)ncnc32)[C@H](O)[C@@H]1O | inactive | inactive | – | –
C[N+]1(C)C2CCC1CC(OC(=O)c1c[nH]c3ccccc13)C2 (configuration not stated) | inactive | inactive | – | –
NCCc1ccc(S(=O)(=O)F)cc1 | inactive | inactive | – | –
CC(C)NP(=O)(NC(C)C)OP(=O)(NC(C)C)NC(C)C | inactive | inactive | – | –
N[C@@]1(C(=O)O)CC[C@@H](C(=O)O)C1 | inactive | inactive | – | –
CN1CCc2cccc(Cl)c2CC1 | inactive | inactive | inactive | –
CCCN(CCC)C1CCc2cccc(O)c2C1 (configuration not stated) | inactive | inactive | – | –
CCCN1CCC[C@@H](c2cccc(O)c2)C1 | inactive | inactive | inactive | –
CCN1C[C@@]2(COC)C3[C@@H](OC)C4[C@@H]1C3([C@@H]1C[C@]3(O)[C@H](OC(=O)c5ccccc5)[C@@H]1[C@]4(OC(C)=O)[C@@H](O)[C@@H]3OC)[C@H](OC)C[C@H]2O | inactive | inactive | – | –
Ic1ccccc1CNC1C2CCN(CC2)C1C(c1ccccc1)c1ccccc1 (configuration not stated) | inactive | 25.1 µM (active) | 12.6 µM (active) | –
C=CCN1CCC23c4c5ccc(O)c4O[C@H]2C(=O)CC[C@@]3(O)C1C5 (some centres not stated) | inactive | inactive | inactive | –
NC(=O)c1cc(N2CC2)c([N+](=O)[O-])cc1[N+](=O)[O-] | inactive | inactive | inactive | –
C[C@H](N)Cc1cccc(C(F)(F)F)c1 | inactive | inactive | inactive | –
CC(=O)c1c(O)c(C)c(O)c(Cc2c(O)c3c(c(C(=O)/C=C/c4ccccc4)c2O)OC(C)(C)C=C3)c1O | 79.4 µM (active) and 56.2 µM (active) | – | – | inactive
